# Assay outcomes as filed in PubChem BioAssay.
# Pf growth 96h: P. falciparum growth inhibition at 96 hours; P. falciparum luciferase reporter growth, 96 h; Potency, µM (series often up to 28.7 µM), for the others: top-dose activity change, negative = inhibition, most hits filed as inhibitors; 320,000 compounds, 6.9% hits; also: potency is read from the fitted curve at half-maximal effect
#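 P. falciparum expressing integrated firefly luciferase, in erythrocytes at 2% hematocrit, 0.05% parasitemia, incubated with compounds 96 h at 37 C, 5% CO2. Growth inhibition read as loss of luminescence; two-generation exposure targets delayed-death apicoplast inhibitors.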
# HCMV antiviral: blocks human cytomegalovirus replication. 410,000 compounds, 4.5% hits. HFF cells, HCMV-luciferase reporter, 72 h; stronger effect = lower value. AID 1259415. activity change, negative = inhibition, % at 57.5 µM; in the data active = activity change below about -60%; inconclusive = no clear call, values can overlap the other calls; inactive = above about -39%
#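 Steps: HFFs plated, 16 h 37C; compounds added; HCMV-luciferase added to MOI 1 PFU/cell; 72 h 37C; OneGlo reagent, 5 min room temperature; luminescence read, normalized to controls.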
# Marburg entry inh: blocks Marburg virus binding to or entry into cells | Marburg virus pseudotyped entry inhibition, cell reporter | Potency, µM (series often up to 37.8 µM), without a hit: top-dose activity change, negative = inhibition, hits mostly inhibitors | 300,000 compounds, 1.8% hits | AID 540276; calls by dose curve; tested in HEK293 cells; also: potency is read from the fitted curve at half-maximal effect
# Lassa entry inh: blocks Lassa virus binding to or entry into cells. 300,000 compounds, 1.2% hits. Potency, µM (highest dose often 37.9 µM), without a hit: at the highest dose activity change, negative = inhibition, hits mostly inhibitors. AID 540256. Lassa virus pseudotype entry inhibition, cell reporter; calls by dose curve; tested in HEK293 cells; also: potency is read from the fitted curve at half-maximal effect; nearly all actives have a fitted effect of over 50% in size
# Pf growth 48h: inhibits P. falciparum growth in the first generation, 48 h; 310,000 compounds, 5.9% hits; P. falciparum luciferase growth in erythrocytes, 48 h; AID 504832; Potency, µM (titrated, usually from 28.7 µM), for the others: at the top dose activity change, negative = inhibition, most hits filed as inhibitors; also: potency is read from the fitted curve at half-maximal effect
#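 Parasite viability was followed by luminescence of a genomically integrated firefly luciferase. Cultures held 0.1% parasitemia at 2% hematocrit (final), incubated under 5% CO2 at 37 C.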
# HCV inhibitor: inhibitors of hepatitis C virus infection | Huh7.5.1 HCVcc-Cre infection, luciferase reporter, 44 h | Potency, µM (doses to about 41.8 µM), inactives show at the top dose activity change, negative = inhibition, actives largely listed as inhibitors | 340,000 compounds, 3.4% hits; also: potency is read from the fitted curve at half-maximal effect
#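 Reporter virus HCVcc-Cre (~0.5 moi) infects cells exposed to compound; seeding density 1,000 cells/well with 4 h settling beforehand. Luminescence, 15 sec read, taken 44 h post-infection following a 15 min RT substrate incubation.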
# Starred values were filed as active, the others as inactive; ? = inconclusive; . = no result given; ! = a repeat was not active; [ ] = remark or other dose. Compounds with a hit are over-represented: about 14% of the library has one in this group of screens. Unless noted, calls follow the shape of the dose curve; as a rule, active = well fitted inhibition curve with a large enough effect; inconclusive = small, poorly fitted or top-dose-only effect, or another doubt; inactive = no such curve, though single readings can be large or run the other way. % is scaled to controls: 0 for no effect and ±100 for the full control effect.
SMILES,Pf growth 96h,HCMV antiviral,Marburg entry inh,Lassa entry inh,Pf growth 48h,HCV inhibitor
C/C(=N\NC(=O)c1nnn(-c2nonc2N)c1CSc1ccc(C)cc1)c1cccnc1,.,-3,.,.,.,.
CC1CCN(C(=O)c2[nH]cnc2C(=O)Nc2ccc(Cl)cc2)CC1,?,?,.,.,0%,-10%
CNC(=S)N/N=C/C1=CCC2CC1C2(C)C (stereo not drawn),4.1µM*,64,3%,1.3µM*,5.9µM*,18%
CCC(C(=O)NC1CCCC1)n1c2ccccc2c2nc(=O)cc(C)n21 (stereo not drawn),.,0,-29%[46.1 µM],2%,.,-6%
Cc1cc(NC(=O)CSCC(=O)Nc2ccc(Cl)c(C(F)(F)F)c2)no1,22%,-31,-13%[46.1 µM],12%,?,-2%
COc1ccc(C(C)C)cc1S(=O)(=O)n1ccnc1C,?,-103*,2%,1%,?,15%
Cc1ccc(OCC(=O)Nc2ccc(C)c(S(=O)(=O)N3CCCCC3)c2)c([N+](=O)[O-])n1,-29%,-19,1.1µM*,?,-25%,?
CCOC(=O)N1CCN(S(=O)(=O)c2ccc(C(=O)NNc3nc4cc(C)cc(C)c4s3)cc2)CC1,?,.,21µM*,?,?,3.5µM*
Cc1cccc(NC(=O)C2CCCN2C(=O)OCc2ccccc2)c1 (stereo not drawn),31%,-20,.,.,?,0%
CC(C)(C)n1nnnc1CN(Cc1ccco1)Cc1cc2cc3c(cc2[nH]c1=O)OCO3,.,-65*,-3%,-13%,?,-6%
CCOc1cccc(N(C(=O)CCC(=O)Nc2cc(C)on2)C(C(=O)NC(C)(C)C)c2ccc(OC)cc2)c1 (stereo not drawn),?,-17,?,-4%[46.1 µM],3.3µM*,7%
CC(C)n1c(O)c(/C=C2\C=NN=C2c2ccccc2)sc1=S,?,?,11µM*,?,?,-42%
CCOc1cccc2sc(N(CCN(C)C)C(=O)CCS(=O)(=O)c3ccccc3)nc12,.,21,?,3%,.,22%
COc1cccc(S(=O)(=O)N2CCN(C(=O)c3ccco3)CC2)c1,?,-86*,?,-3%[46.1 µM],-1%,17%
O=C(C1CCC1)N1CCN(c2ccc(C(F)(F)F)cc2[N+](=O)[O-])CC1,-2%,-34,-30%,-6%,-25%,.
CN1CCN(CCC(=O)N2c3ccccc3Sc3ccc(C(F)(F)F)cc32)CC1,11µM*,-27,?,-8%,?,5.6µM*
O=C(Cc1c(F)cccc1Cl)NNC(=S)Nc1ccc(S(=O)(=O)Nc2ncccn2)cc1,14%,-3,.,.,?,13%
CCCNC(=O)CN1C(=O)c2cccnc2Sc2ccccc21,.,34,.,17%[46.1 µM],.,.
CCCCOc1ccccc1C(=O)NNC(=S)NC(=O)c1ccccc1[N+](=O)[O-],?,?,?,-29%[46.1 µM],-2%,?
CCCCCCCCOC(=O)C1=C(C)Nc2nnnn2C1c1cccs1 (stereo not drawn),.,18,?,?,.,-4%
O=C(CN1CCN(c2ccccc2F)CC1)c1c[nH]c2ccc(F)cc12,.,-24,12µM*,?,-14%,?
CCN(CC)S(=O)(=O)c1cc(NC(=O)c2cc([N+](=O)[O-])ccc2N2CCOCC2)ccc1C,?,?,18µM*,?,?,?
Oc1ccc(Br)cc1-c1cc(-c2ccccc2Cl)[nH]n1,4.1µM*,0,.,.,2.9µM*,7.9µM*
CC1CCN(C(=O)CN2C(=O)NC3(CCCCCC3)C2=O)CC1,-1%,-4,?,11%,21%,2%
Cc1ccc(N2CCN(C(=O)c3ccc4c(Cl)c5c(nc4c3)CCCC5)CC2)c(C)c1,.,0,7%[46.1 µM],0%[46.1 µM],.,.
SMILES,Pf growth 96h,HCMV antiviral,Marburg entry inh,Lassa entry inh,Pf growth 48h,HCV inhibitor
CCN(CC)CCn1c(=N)n(CCO)c2ccccc21,?,17,-4%,0%,-10%,0%
CCOC(=O)CCc1c(C)c2ccc(O)cc2oc1=O,?,-17,?,1%,-7%,10%
O=C(/C=C/c1cccs1)Nc1ccc(N2CCOCC2)c(S(=O)(=O)Nc2ccccc2Cl)c1,?,-78*,?,?,?,?
O=C(O)c1ccc(N(Cc2ccccc2)S(=O)(=O)c2ccccc2)cc1,9.3µM*!,32,19%[46.1 µM],-2%[46.1 µM],-4%,0%
Cc1cccc(OCc2nnc(SC(C)C(=O)O)n2-c2ccccc2)c1 (stereo not drawn),16%,4,.,.,-19%,23%
CCOC(=O)c1cccc(NC(=O)C2CCN(S(=O)(=O)c3ccc4c(c3)oc(=O)n4C)CC2)c1,.,-103*,-21%[46.1 µM],-5%[46.1 µM],.,.
CCCCCC(=O)N1C[C@@H](O)[C@H](n2cc(COC(=O)c3ccccc3)nn2)C[C@@H]1c1ccc(OC)cc1,.,7,.,.,.,.
OC(CN1CCN(c2ccc(C(F)(F)F)cn2)CC1)c1ccccc1 (stereo not drawn),6%,.,.,.,-6%,?
CCCCNC(=O)C1=C(N)C(C(=O)Nc2ccc(C)c(S(=O)(=O)N3CCCCC3)c2)SC1=Nc1ccc(C)cc1C (stereo not drawn),10µM*,-9,13µM*,-25%,.,27%
O=C(CSc1ccc(Cl)cc1)Nc1ccc(N2CCN(C(=O)c3ccco3)CC2)cc1,.,2,?,-22%,12µM*,2%
COc1ccc(-c2csc(-c3c(N)c(C(=O)c4ccccc4)n4ccccc34)n2)cc1OC,.,-5,20%[46.1 µM],11%[46.1 µM],.,.
COc1cc2nc(C)sc2cc1SC,.,20,-2%,13%,.,?
CC(=O)Nc1cccc(-c2ccnc3c2CC(C)(C(=O)NCCc2ccccc2)O3)c1 (stereo not drawn),.,-88*,.,.,.,.
Cc1ccc(S(=O)(=O)N2C[C@H]3[C@H]4C(=O)N(Cc5ccccc5)C(=O)[C@H]4CC(=O)[C@H]3[C@@H]2c2ccccc2Cl)cc1,.,-10,.,.,.,.
O=S1(=O)N[C@@H](Cc2ccccc2)COc2cc(N3CCCCC3)ccc21,.,-21,?,.,.,.
CC1CN(Cc2c(O)ccc3c2oc(=O)c2ccccc23)CC(C)O1 (stereo not drawn),2.3µM*,?,.,.,6.6µM*,?
COC(=O)c1ccccc1NC(=S)NC(NC(=O)COc1ccccc1)C(Cl)(Cl)Cl (stereo not drawn),26%,-102*,?,-6%,?,0%
CN1CCN(C2CN(Cc3ccc(F)cc3)S(=O)(=O)C2)CC1 (stereo not drawn),.,-17,.,.,.,.
O=C1Nc2ccccc2/C1=C/c1cccnc1,?,-18,?,?,-10%,?
CCN(CC)c1cc(C)c2cc(NC(=O)c3ccc(F)cc3Cl)ccc2n1,.,?,-7%[46.1 µM],?,.,.
NCC(c1ccc(Cl)cc1Cl)c1c[nH]c2ccccc12 (stereo not drawn),?,66,?,-2%,?,?
O=C(NCC(=O)N1CCOCC1)c1ccc(Cl)c(Cl)c1,.,41,?,?,.,5%
COc1cccc2cc(C(=O)OCC(=O)NC3CCCC(C)C3C)c(=O)oc12 (stereo not drawn),.,-61*,?,12%[46.1 µM],.,?
